Assay results from PubChem BioAssay AID1159580 (chemical genetic matrix, 2015).
In all, about 5,500 compounds went through this assay and about 2,000 (36%) were called active. Not shown: some 18% with an inconclusive outcome. No stated cut-off is given here; in the data, active means normalized growth mostly below about 0.91 (no sharp cut-off); inconclusive means no clear call, values can overlap the other calls; inactive means mostly above about 0.92. Some of the results follow.

Assay: chemical genetic growth profiling, strain panel (AID 1159580);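 further: tested at 20 µM; growth read once vehicle control cultures reached saturation at 30 °C; 1 = growth at the plate median or of vehicle wells; lower values mean less growth of the strain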
Details: growth OD
[1] = S. cerevisiae deletion strains, locus YAL013W, strain DEP1, active compounds read low
[2] = S. cerevisiae deletion strains, locus YBR229C, strain ROT2, active compounds read low
[3] = S. cerevisiae deletion strains, locus YCL061C, strain MRC1, active compounds read low
[4] = S. cerevisiae deletion strains, locus YDL101C, strain DUN1, active compounds read low
[5] = S. cerevisiae deletion strains, locus YDR150W, strain NUM1, active compounds read low
[6] = S. cerevisiae deletion strains, locus YEL061C, strain CIN8, active compounds read low
[7] = S. cerevisiae deletion strains, locus YGR078C, strain PAC10, active compounds read low
[8] = S. cerevisiae deletion strains, locus YHR030C, strain SLT2, active compounds read low
[9] = S. cerevisiae deletion strains, locus YHR087W, strain rtc3, active compounds read low
[10] = S. cerevisiae deletion strains, locus YJL187C, strain SWE1, active compounds read low
[11] = S. cerevisiae deletion strains, locus YJR043C, strain POL32, active compounds read low
[12] = S. cerevisiae deletion strains, locus YJR075W, strain HOC1, active compounds read low
[13] = S. cerevisiae deletion strains, locus YLR039C, strain RIC1, active compounds read low
[14] = S. cerevisiae deletion strains, locus YLR058C, strain SHM2 (second series), active compounds read low
[15] = S. cerevisiae deletion strains, locus YLR085C, strain ARP6, active compounds read low
[16] = S. cerevisiae deletion strains, locus YLR262C, strain YPT6, active compounds read low
[17] = S. cerevisiae deletion strains, locus YML094W, strain GIM5, active compounds read low
[18] = S. cerevisiae deletion strains, locus YMR219W, strain ESC1, active compounds read low
[19] = S. cerevisiae deletion strains, locus YMR263W, strain SAP30, active compounds read low
[20] = S. cerevisiae deletion strains, locus YNL153C, strain GIM3, active compounds read low
[21] = S. cerevisiae deletion strains, locus YNL298W, strain CLA4 (second series), active compounds read low
[22] = S. cerevisiae deletion strains, locus YNL322C, strain KRE1, active compounds read low
[23] = S. cerevisiae deletion strains, locus YNR030W, strain Alg12, active compounds read low
[24] = S. cerevisiae deletion strains, locus YPL055C, strain LGE1, active compounds read low
[25] = S. cerevisiae deletion strains, locus YPL241C, strain CIN2, active compounds read low
[26] = S. cerevisiae deletion strains, locus YPR135W, strain CTF4, active compounds read low

Measured: normalized growth

CCOC(=O)c1ccc2[nH]c(-c3ccccc3)cc(=O)c2c1
inactive: [1] 1.02 | [2] 1 | [3] 1.01 | [4] 1.01 | S. cerevisiae deletion strains, locus YDL134C, strain PPH21, active compounds read low 1.01 | [5] 1.02 | [6] 1.01 | [7] 1.01 | [8] 1.02 | [9] 1 | [10] 1.01 | [11] 1.01 | [12] 0.994 | S. cerevisiae deletion strains, locus YKL190W, strain CNB1, active compounds read low 1.01 | [13] 1.04 | [14] 1.01 | [15] 1.03 | [16] 1.03 | [17] 0.997 | [18] 1.01 | [19] 0.997 | [20] 1.01 | [21] 1.04 | [22] 1 | [23] 1.04 | S. cerevisiae deletion strains, locus YOL006C, strain TOP1, active compounds read low 1.04 | [24] 1.11 | [25] 1.03 | [26] 1.09 | S. cerevisiae strains, strain wild type, active compounds read low 1.03

O=C1CC(CSc2ccc(Cl)cc2)=NN1
inactive: [1] 0.957 | [3] 0.95 | [4] 1.02 | [5] 0.968 | [7] 0.963 | [8] 0.752 | [11] 0.982 | [12] 0.936 | [13] 1.02 | [14] 0.949 | [16] 0.987 | [19] 0.978 | [20] 0.965 | [24] 0.89
active: [2] 0.911 | [6] 0.832 | [9] 0.837 | [10] 0.908 | [15] 0.659 | [17] 0.857 | [18] 0.918 | [21] 0.789 | [22] 0.938 | [23] 0.844 | [25] 0.83 | [26] 0.639
